Experimental data reported in the supplement of paper PMC11732987, “Enantioselective OTUD7B fragment discovery through chemoproteomics screening and high-throughput optimisation” (Communications Chemistry, 2025).

Assays:
Test in all cases: log2 ratio of Biotin-Ahx-Ub-VS probe labelling (fragment/DMSO); higher = less target engagement (more negative = stronger competition), active = hit call of the paper (q ≤ 0.05, log2 ratio ≤ -1)
Settings in all cases: compound concentration: 200 uM; treatment time: 3 h
USP42 = biological target: T1, USP42 (UniProt Q9H9J4)
T1 sequence (whole entry): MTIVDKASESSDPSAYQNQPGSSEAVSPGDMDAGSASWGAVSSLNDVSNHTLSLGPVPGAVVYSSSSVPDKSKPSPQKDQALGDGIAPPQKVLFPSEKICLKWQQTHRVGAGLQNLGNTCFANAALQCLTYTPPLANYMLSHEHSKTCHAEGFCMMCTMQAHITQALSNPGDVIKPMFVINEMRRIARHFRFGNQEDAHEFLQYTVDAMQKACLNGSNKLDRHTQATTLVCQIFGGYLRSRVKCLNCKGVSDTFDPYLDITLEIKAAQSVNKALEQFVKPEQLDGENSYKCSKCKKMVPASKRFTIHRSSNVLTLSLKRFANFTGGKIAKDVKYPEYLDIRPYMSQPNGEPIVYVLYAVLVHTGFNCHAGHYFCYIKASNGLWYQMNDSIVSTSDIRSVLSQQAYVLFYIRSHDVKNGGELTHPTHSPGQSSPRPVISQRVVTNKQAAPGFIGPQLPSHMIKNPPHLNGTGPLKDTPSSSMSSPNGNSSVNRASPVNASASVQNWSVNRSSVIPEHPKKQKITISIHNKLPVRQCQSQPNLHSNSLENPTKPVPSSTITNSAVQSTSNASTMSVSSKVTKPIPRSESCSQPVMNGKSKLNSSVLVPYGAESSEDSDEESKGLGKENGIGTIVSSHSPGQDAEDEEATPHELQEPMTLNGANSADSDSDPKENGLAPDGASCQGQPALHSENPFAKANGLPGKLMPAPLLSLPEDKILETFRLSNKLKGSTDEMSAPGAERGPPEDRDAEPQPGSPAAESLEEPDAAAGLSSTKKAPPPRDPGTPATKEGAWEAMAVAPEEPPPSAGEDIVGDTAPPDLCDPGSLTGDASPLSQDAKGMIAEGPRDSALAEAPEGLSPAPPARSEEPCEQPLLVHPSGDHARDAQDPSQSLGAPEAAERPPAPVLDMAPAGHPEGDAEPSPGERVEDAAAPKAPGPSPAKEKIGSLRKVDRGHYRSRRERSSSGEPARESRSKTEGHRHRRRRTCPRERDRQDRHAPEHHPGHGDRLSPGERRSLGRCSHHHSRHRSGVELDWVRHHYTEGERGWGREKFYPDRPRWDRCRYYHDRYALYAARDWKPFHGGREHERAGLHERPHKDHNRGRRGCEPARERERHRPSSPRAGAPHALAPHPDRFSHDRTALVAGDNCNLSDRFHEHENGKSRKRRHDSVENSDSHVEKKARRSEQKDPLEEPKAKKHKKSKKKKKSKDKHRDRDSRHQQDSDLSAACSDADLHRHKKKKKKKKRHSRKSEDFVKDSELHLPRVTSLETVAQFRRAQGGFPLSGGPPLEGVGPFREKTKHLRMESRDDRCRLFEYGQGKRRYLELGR
In short: (§1)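 Fragment (200 µM) or vehicle was incubated for 3 h with triplicate HEK293T lysate samples of 495 µg, which were then treated with Biotin-Ahx-Ub-VS at 0.5 µM final for 1 h. Labelled DUBs were enriched on NeutrAvidin, digested with LysC and trypsin, and analysed by diaPASEF LC-MS/MS. Values are average log2 fragment/vehicle ratios from an unpaired t-test on global-median-normalised Spectronaut label-free quantities, using proteins with ≥2 unique peptides.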

USP46 = USP46 (UniProt P62068)
Sequence of USP46 (P62068 whole entry): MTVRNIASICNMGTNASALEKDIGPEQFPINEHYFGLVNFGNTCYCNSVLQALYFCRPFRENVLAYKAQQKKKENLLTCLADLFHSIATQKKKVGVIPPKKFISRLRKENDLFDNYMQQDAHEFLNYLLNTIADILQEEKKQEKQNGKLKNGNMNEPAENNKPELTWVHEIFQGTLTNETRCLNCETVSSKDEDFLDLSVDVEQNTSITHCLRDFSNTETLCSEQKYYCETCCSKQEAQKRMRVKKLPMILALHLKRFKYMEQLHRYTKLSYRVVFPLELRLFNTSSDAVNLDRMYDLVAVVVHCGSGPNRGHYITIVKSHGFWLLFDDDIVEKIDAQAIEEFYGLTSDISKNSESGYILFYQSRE
In short: as §1

USP47 = biological target: T2, USP47 (UniProt Q96K76)
T2 sequence (whole entry): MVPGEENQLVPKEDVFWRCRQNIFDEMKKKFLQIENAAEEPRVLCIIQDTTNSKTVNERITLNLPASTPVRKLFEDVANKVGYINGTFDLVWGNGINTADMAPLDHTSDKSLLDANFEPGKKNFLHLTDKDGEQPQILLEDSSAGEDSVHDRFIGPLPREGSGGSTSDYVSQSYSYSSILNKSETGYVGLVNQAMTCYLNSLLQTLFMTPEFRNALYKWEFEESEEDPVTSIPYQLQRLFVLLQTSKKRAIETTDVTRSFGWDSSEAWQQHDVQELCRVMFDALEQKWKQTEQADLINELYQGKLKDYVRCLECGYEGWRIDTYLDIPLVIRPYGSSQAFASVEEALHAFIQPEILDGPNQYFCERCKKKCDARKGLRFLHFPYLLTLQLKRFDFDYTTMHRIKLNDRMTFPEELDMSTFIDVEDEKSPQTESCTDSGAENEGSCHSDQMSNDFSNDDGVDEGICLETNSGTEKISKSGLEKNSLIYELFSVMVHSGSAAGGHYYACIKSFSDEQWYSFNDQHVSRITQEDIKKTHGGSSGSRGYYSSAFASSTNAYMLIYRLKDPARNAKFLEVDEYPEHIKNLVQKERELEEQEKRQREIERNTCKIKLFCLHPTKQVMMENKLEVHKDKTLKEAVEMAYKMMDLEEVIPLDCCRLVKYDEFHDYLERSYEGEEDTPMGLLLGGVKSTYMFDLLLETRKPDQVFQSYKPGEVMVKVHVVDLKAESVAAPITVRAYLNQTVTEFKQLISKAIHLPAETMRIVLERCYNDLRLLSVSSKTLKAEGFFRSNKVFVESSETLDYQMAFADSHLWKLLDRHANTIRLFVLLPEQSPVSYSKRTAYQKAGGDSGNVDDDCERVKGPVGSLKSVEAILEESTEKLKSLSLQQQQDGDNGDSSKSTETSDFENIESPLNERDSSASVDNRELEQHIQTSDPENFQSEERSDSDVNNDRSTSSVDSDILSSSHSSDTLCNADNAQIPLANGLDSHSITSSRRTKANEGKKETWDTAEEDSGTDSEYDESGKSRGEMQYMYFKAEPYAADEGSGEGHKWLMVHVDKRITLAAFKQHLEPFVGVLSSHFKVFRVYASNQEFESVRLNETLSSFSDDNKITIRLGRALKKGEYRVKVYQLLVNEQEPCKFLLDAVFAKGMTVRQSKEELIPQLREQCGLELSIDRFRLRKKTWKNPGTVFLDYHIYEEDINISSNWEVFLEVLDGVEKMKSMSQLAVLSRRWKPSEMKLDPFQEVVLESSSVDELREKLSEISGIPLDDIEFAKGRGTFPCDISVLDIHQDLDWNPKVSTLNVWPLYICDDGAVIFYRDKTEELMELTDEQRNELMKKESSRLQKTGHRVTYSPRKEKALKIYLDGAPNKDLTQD
In short: as §1

USP48 = biological target: T3, USP48 (UniProt Q86UV5)
T3 sequence (whole entry): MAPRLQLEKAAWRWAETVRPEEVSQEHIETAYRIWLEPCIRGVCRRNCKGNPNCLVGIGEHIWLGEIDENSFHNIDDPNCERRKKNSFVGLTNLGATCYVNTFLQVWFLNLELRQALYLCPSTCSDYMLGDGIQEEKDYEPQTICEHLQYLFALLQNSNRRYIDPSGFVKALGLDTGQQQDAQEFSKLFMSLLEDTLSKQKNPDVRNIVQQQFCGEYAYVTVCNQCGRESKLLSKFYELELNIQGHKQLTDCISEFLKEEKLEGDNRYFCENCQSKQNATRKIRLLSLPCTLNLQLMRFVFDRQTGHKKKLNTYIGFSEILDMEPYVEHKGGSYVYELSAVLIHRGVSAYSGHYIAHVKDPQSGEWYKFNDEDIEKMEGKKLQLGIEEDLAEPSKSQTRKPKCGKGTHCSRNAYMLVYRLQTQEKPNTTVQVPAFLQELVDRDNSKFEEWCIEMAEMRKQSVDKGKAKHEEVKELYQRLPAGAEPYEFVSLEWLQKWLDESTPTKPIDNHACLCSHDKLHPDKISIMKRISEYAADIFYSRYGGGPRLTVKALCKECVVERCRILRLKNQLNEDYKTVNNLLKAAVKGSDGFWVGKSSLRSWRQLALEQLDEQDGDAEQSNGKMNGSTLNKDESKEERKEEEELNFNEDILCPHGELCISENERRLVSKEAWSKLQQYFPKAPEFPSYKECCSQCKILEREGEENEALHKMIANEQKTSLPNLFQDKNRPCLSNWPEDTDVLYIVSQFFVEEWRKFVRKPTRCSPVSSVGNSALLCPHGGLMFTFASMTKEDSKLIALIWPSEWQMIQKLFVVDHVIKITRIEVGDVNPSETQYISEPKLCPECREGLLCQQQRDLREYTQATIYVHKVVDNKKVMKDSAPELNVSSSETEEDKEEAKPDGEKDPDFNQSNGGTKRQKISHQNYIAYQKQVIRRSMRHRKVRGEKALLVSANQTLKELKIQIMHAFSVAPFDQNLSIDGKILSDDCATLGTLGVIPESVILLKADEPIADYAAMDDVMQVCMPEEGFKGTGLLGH
In short: as §1

USP5 = biological target: T4, USP5 (UniProt P45974)
T4 sequence (whole entry): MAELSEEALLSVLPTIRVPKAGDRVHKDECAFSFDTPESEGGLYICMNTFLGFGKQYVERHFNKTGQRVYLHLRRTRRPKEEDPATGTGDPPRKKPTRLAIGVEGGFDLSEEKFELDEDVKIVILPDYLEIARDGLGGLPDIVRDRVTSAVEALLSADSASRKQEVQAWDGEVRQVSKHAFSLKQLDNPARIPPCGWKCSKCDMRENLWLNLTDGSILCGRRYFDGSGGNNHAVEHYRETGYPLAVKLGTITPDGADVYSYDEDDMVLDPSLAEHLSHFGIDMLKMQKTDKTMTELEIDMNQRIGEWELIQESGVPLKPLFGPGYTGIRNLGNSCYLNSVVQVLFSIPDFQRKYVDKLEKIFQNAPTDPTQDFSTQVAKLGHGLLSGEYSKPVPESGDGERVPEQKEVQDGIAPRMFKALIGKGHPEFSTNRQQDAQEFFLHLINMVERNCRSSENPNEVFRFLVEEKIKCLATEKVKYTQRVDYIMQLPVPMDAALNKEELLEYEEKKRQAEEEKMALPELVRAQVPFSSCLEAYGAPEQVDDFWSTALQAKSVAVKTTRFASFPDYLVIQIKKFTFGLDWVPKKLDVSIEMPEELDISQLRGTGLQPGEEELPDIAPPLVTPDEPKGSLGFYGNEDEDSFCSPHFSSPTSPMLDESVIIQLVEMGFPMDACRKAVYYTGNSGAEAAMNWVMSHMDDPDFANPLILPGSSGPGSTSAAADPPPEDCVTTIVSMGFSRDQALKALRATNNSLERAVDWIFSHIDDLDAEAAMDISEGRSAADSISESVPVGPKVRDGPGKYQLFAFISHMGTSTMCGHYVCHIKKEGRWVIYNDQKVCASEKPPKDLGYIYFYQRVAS
In short: as §1

USP54 = USP54 (UniProt Q70EL1)
Sequence of USP54 (Q70EL1 whole entry): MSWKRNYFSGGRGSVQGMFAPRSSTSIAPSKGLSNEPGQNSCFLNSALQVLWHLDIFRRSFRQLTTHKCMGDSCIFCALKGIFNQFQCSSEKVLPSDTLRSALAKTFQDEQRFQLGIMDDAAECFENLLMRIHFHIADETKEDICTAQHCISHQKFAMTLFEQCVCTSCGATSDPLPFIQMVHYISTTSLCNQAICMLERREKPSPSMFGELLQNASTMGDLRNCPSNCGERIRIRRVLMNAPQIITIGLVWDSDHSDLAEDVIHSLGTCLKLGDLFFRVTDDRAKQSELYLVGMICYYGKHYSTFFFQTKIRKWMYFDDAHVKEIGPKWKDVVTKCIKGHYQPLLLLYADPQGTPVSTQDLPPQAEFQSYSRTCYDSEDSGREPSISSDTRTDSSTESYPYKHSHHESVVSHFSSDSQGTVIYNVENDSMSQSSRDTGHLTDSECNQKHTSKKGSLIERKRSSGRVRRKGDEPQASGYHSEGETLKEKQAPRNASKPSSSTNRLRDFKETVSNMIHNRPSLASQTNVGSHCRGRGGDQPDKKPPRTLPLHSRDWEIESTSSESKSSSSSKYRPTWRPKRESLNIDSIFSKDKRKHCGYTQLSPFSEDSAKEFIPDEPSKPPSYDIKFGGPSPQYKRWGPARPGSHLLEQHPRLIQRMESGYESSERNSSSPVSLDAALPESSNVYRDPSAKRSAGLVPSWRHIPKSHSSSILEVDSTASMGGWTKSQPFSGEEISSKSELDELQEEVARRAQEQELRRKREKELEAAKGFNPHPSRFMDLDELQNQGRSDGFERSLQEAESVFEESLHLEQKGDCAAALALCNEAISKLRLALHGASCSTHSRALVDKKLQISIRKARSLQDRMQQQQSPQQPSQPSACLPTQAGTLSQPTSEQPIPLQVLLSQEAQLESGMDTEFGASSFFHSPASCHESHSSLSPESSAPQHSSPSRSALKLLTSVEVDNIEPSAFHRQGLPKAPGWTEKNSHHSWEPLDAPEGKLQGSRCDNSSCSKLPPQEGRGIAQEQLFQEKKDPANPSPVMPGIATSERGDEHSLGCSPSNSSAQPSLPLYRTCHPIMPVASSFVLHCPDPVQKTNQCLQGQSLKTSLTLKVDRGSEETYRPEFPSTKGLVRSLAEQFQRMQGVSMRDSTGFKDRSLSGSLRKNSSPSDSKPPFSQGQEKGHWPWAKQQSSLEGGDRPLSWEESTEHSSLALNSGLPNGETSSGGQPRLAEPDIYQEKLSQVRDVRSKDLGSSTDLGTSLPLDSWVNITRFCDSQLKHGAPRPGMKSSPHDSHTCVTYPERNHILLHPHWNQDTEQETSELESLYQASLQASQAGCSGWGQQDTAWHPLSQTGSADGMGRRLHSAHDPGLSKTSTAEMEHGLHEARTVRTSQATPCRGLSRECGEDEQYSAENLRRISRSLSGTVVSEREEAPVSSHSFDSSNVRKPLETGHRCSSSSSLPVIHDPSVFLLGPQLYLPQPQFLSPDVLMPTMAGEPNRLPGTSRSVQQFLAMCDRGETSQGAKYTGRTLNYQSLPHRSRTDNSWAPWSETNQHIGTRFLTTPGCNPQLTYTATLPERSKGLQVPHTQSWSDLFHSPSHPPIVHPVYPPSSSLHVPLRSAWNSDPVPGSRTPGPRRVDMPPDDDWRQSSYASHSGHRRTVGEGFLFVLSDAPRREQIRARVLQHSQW
In short: as §1

USP7 = USP7 (UniProt Q93009)
In short: as §1

USP8 = biological target: T5, USP8 (UniProt P40818)
T5 sequence (whole entry): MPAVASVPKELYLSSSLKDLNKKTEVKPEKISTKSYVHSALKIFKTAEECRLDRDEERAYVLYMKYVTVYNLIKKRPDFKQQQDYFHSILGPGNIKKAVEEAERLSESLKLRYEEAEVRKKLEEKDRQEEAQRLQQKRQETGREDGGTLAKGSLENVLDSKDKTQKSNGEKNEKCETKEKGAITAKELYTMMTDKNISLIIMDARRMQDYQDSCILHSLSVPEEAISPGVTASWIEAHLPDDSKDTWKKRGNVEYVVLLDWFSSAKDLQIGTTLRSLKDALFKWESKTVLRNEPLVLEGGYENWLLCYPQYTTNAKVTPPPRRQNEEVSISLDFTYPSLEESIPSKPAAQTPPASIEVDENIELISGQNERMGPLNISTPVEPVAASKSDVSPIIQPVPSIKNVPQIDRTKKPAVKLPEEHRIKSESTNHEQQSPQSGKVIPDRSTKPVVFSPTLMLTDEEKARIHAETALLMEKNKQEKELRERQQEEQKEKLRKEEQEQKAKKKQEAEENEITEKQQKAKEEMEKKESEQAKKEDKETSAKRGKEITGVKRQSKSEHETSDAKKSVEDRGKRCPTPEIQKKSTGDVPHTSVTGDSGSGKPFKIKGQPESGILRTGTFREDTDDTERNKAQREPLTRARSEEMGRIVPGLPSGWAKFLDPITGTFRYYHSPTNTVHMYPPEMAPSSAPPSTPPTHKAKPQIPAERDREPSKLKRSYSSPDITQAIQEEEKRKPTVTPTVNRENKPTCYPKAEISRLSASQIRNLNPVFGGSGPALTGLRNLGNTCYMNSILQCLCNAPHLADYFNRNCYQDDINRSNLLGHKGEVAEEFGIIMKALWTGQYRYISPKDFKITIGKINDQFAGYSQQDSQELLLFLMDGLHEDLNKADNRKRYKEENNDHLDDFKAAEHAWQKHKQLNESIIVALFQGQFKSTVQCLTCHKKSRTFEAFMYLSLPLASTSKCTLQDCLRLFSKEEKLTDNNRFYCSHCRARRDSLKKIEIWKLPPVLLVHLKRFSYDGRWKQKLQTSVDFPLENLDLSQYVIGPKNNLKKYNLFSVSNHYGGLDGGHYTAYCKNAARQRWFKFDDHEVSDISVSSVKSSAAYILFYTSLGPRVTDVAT
In short: as §1

USP9X = USP9X (UniProt Q93008)
Sequence of USP9X (Q93008 whole entry): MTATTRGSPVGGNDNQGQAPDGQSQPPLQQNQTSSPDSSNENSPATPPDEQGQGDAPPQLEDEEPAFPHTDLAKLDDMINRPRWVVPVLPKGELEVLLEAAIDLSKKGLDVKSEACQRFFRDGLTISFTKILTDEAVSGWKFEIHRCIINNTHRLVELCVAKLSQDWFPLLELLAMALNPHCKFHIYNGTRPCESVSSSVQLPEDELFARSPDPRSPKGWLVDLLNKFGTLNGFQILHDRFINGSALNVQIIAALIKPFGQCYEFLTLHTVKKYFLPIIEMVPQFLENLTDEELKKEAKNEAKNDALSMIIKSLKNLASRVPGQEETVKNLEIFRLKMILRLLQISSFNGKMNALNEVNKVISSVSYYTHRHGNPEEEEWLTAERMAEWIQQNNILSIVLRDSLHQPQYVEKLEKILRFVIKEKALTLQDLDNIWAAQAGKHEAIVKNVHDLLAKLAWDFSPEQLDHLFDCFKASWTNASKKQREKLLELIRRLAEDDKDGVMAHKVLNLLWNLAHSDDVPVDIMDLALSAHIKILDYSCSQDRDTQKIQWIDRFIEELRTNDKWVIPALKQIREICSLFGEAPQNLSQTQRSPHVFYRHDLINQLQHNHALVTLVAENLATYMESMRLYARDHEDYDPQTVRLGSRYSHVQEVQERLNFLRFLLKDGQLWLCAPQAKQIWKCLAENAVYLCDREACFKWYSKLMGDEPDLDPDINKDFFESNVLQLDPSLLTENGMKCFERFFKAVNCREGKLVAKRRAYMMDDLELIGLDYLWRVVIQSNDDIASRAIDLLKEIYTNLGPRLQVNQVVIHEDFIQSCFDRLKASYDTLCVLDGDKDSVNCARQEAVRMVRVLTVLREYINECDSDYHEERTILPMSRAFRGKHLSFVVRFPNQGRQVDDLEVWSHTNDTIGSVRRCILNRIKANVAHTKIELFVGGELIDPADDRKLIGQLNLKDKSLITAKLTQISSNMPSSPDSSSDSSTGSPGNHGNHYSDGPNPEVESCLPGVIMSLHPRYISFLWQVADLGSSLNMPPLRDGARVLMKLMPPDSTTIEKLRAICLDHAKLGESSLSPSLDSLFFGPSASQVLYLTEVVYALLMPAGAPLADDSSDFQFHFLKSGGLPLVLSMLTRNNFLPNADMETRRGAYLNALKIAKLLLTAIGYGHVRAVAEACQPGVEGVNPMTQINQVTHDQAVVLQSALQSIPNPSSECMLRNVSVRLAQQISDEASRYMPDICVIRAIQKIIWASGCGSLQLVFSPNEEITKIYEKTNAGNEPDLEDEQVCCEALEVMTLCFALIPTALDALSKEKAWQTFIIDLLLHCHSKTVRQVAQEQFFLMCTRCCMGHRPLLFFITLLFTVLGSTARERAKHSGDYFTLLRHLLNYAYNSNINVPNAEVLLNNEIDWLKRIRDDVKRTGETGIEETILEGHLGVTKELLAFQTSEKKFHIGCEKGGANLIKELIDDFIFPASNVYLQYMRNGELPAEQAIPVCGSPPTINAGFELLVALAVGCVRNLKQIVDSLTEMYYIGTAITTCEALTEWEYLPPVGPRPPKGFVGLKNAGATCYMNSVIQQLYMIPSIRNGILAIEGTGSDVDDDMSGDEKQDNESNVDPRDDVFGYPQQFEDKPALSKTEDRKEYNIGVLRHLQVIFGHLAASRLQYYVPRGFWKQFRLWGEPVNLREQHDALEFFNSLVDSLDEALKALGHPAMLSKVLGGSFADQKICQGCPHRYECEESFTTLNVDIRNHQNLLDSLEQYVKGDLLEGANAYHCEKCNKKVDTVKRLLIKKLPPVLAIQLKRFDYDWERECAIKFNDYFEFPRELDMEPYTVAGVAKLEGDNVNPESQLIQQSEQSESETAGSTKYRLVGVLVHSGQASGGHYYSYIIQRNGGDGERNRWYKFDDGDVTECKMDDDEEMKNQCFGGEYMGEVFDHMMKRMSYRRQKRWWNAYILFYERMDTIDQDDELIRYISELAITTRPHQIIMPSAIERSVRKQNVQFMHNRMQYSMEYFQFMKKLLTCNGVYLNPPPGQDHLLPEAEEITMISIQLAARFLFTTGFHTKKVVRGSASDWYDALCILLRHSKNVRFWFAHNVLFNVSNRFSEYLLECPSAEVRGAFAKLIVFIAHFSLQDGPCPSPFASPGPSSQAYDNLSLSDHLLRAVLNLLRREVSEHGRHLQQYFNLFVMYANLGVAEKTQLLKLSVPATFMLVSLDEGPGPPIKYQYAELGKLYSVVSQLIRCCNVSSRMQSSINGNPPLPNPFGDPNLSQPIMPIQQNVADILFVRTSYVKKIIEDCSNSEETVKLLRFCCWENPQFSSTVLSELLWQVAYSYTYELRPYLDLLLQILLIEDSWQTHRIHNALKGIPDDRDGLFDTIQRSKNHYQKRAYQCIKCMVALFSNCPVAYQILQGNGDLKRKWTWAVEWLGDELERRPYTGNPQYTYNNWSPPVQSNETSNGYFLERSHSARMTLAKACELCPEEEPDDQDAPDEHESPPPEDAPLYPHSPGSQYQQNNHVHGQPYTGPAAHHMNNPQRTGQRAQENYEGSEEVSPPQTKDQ
In short: as §1

UniProt O00487 = biological target: UniProt O00487
Sequence of UniProt O00487 (O00487 whole entry): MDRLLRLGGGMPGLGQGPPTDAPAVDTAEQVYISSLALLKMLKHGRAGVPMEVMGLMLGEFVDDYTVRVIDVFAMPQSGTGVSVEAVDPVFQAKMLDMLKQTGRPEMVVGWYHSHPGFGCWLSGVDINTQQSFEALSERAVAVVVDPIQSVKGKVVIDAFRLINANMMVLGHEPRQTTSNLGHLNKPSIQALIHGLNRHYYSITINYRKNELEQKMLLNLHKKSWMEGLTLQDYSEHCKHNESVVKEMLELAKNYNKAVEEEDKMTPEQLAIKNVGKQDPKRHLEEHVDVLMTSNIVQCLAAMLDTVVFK
In short: as §1

Measured: log2 ratio of Biotin-Ahx-Ub-VS probe labelling

Cl.O=C(CCl)N1CCn2cncc2C1
inactive: USP42 0.404 | USP46 -0.137 | USP47 0.174 | USP48 -0.0876 | USP5 -0.362 | USP54 0.158 | USP7 -0.527 | USP8 -0.217 | USP9X -0.0687 | UniProt O00487 -0.0669
